“And” between values parts separate entries of the source, which are not always exact repeats. Identical values can stand only once. Inconclusive results are not listed. The source made the active and inactive calls. Rule for the calls, unless noted: active = hit-call score of the fitted dose curve at least 0.9, where 1 is the maximum; inconclusive = response in the unintended direction; inactive = score below 0.9.
What was measured:
[1] = ATG_NRF2_ARE_CIS: Attagene CIS-FACTORIAL HepG2 Assay for human Nuclear Factor Erythroid 2 Related Factor 2 (NFR2) response to Antioxidant Response Elements (ARE) (AID 2282992; active = hit-call score of the fitted dose curve at least 0.9, where 1 is the maximum; inactive = score below 0.9;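 for AC50: reporter mRNA level measured by RT-PCR and capillary electrophoresis fluorescence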); conditions: HepG2 Attagene ARE/NRF2 reporter, transcription factor activity; actives raise or lower the signal
In short: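 Endogenous transcription factor activity in human liver HepG2 cells is tracked via a cis-element-driven reporter within a multiplexed set. mRNA induction is read by RT-PCR and capillary electrophoresis after 24 h, with DMSO as baseline.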

[2] = ATG_Oct_MLP_CIS: Attagene CIS-FACTORIAL HepG2 Assay for human Octamer-Binding Transcription Factor (Oct) (AID 2282993; active = hit-call score of the fitted dose curve at least 0.9, where 1 is the maximum; inactive = score below 0.9); conditions: HepG2 Attagene cis-factorial Oct reporter, mRNA; actives raise or lower the signal
In short: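 HepG2 cells transiently transfected with cis-promoter-driven multiplexed reporter transcription units, dosed for 24 h. Reporter mRNA quantified by RT-PCR, fluorescent labelling, HpaI digestion and capillary electrophoresis; bidirectional fits versus DMSO baseline.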

[3] = BSK_3C_TissueFactor: BioMAP Diversity Plus: 3C Assay for Tissue Factor Biomarker Activity (AID 2282997; active = hit-call score of the fitted dose curve at least 0.9, where 1 is the maximum; inactive = score below 0.9); conditions: BioMAP 3C HUVEC, tissue factor biomarker readout; actives raise or lower the signal
In short: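 Tissue factor on primary human umbilical vein endothelium was read by ELISA 24 h after dosing, gain or loss relative to DMSO. Cytotoxicity ran alongside via SRB (0.1%, TCA-fixed, 560 nm).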

[4] = target: human Peroxisome Proliferator-activated Receptor alpha (PPARa), PPARA (gene 5465) (UniProt Q07869); assay: ATG_PPARa_TRANS: Attagene TRANS-FACTORIAL HepG2 Assay for human Peroxisome Proliferator-activated Receptor alpha (PPARa) (AID 2283001);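 for AC50: potency for gain of reporter signal over DMSO so agonist or activator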
Chain of human Peroxisome Proliferator-activated Receptor alpha (PPARa), PPARA (gene 5465) (Q07869 whole entry, looked up, the tested form may be a part): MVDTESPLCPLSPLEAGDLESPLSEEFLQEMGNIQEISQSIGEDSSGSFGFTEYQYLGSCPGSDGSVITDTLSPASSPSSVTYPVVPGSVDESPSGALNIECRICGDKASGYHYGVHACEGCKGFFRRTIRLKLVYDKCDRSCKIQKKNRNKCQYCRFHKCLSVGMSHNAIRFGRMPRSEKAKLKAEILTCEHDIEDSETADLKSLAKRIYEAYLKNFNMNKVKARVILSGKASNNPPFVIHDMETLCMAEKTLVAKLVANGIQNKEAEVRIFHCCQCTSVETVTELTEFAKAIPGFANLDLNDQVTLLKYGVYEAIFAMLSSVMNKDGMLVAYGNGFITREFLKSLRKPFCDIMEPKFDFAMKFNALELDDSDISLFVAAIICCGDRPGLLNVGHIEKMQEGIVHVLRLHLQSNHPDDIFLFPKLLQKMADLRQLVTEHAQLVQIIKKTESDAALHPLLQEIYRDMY
In short: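 Transfected HepG2 cells treated with test chemical for 24 h. RNA isolated, reverse-transcribed with oligo(dT), PCR-amplified, FAM-labelled and HpaI-digested. Fragments sized by capillary electrophoresis; gain-of-signal fit relative to DMSO.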

[5] = target: human Peroxisome Proliferator-activated Receptor delta (PPARd), PPARD (gene 5467) (UniProt Q03181); assay: ATG_PPARd_TRANS: Attagene TRANS-FACTORIAL HepG2 Assay for human Peroxisome Proliferator-activated Receptor delta (PPARd) (AID 2283002)
Chain of human Peroxisome Proliferator-activated Receptor delta (PPARd), PPARD (gene 5467) (Q03181 whole entry, looked up): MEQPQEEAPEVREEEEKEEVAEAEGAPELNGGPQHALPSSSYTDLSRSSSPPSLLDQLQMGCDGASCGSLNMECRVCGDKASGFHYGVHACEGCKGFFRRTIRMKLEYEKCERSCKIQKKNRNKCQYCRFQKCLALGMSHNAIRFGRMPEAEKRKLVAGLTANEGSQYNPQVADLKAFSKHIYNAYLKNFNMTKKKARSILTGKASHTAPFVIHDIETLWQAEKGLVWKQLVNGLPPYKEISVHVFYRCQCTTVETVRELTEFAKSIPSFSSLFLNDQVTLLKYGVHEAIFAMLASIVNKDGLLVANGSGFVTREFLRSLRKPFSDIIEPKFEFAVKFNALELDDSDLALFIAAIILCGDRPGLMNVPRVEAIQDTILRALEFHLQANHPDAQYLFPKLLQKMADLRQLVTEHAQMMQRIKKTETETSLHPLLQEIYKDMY
In short: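 Cell-based TRANS reporter: HepG2, transient MRTU transfection, 24 h exposure. Readout = reporter mRNA (RT-PCR/CE, 6-FAM). Gain-of-signal fit vs DMSO control.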

[6] = read-out: Intercellular Adhesion Molecule 1 (ICAM1), ICAM1 (gene 3383); assay: BSK_3C_ICAM1: BioMAP Diversity Plus: 3C Assay for Intercellular Adhesion Molecule 1 (ICAM1) Biomarker Activity (AID 2283003; active = hit-call score of the fitted dose curve at least 0.9, where 1 is the maximum; inactive = score below 0.9); conditions: primary human endothelial cells (HUVEC); actives raise or lower the signal
In short: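 ELISA read-out of ICAM-1; HUVEC (primary human), 3C system, 24 h post-dosing; bidirectional fit vs DMSO baseline.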

[7] = BSK_3C_Proliferation: Cell Proliferation Assessment in the BioMAP Diversity Plus: 3C Assay (AID 2283006; active = hit-call score of the fitted dose curve at least 0.9, where 1 is the maximum; inactive = score below 0.9;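 for AC50: potency may reflect either rise or fall in cell number versus DMSO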); conditions: primary human endothelial cells (HUVEC)
In short: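 HUVEC, sub-confluent; 48 h chemical exposure; 10% TCA fix, 0.1% SRB stain, A560 total protein. Gain or loss of signal fitted both directions vs DMSO control.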

[8] = target: human Retinoic Acid Receptor gamma (RARg), RARG (gene 5916) (UniProt P13631); assay: ATG_RARg_TRANS: Attagene TRANS-FACTORIAL HepG2 Assay for human Retinoic Acid Receptor gamma (RARg) (AID 2283009)
Chain of human Retinoic Acid Receptor gamma (RARg), RARG (gene 5916) (P13631 whole entry, looked up, the tested form may be a part): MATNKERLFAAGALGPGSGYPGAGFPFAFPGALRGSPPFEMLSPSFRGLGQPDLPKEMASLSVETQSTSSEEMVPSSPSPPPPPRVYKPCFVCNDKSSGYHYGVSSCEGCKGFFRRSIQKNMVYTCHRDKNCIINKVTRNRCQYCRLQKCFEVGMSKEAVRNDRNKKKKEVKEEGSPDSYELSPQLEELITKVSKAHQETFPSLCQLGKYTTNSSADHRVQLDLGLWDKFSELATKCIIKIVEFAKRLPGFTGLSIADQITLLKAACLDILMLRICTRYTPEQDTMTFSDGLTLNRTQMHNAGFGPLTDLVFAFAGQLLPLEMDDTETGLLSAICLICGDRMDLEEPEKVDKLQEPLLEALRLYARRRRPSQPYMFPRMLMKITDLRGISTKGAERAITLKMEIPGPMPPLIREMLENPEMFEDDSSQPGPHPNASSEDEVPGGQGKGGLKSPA
In short: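 Readout: reporter transcript levels via RT-PCR, 6-FAM primer-extension labelling, HpaI digestion and capillary electrophoresis. Cells: HepG2 carrying transfected RARg-GAL4 chimera plus UAS reporter set. Dosing 24 h; DMSO negative control.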

[9] = target: human Retinoid X Receptor beta (RXRb), RXRB (gene 6257) (UniProt P28702); assay: ATG_RXRb_TRANS: Attagene TRANS-FACTORIAL HepG2 Assay for human Retinoid X Receptor beta (RXRb) (AID 2283013)
Chain of human Retinoid X Receptor beta (RXRb), RXRB (gene 6257) (P28702 whole entry, looked up, the tested form may be a part): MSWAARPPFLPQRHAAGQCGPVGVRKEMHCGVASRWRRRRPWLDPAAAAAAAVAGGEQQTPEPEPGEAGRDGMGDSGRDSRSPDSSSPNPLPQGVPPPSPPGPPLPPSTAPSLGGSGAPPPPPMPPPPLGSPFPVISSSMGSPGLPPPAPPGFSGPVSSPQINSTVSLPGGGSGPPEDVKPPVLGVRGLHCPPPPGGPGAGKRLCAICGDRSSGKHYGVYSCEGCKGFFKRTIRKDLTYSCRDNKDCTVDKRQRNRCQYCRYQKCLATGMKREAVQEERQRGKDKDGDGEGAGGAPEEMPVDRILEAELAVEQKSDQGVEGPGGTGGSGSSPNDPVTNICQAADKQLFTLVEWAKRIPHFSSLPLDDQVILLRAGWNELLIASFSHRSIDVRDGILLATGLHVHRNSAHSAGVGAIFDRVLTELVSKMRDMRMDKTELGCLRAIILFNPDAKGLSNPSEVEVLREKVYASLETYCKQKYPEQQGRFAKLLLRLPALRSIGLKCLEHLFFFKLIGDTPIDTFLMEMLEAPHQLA
In short: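 Read-out: reporter mRNA induction via RT-PCR plus capillary electrophoresis fluorescence, analysed as signal increase relative to DMSO. Cells were human HepG2, transiently transfected with GAL4-UAS reporter constructs and chimeric receptor-Gal4 fusions, dosed for 24 h.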

[10] = target: Peroxisome proliferator-activated receptor gamma (Homo sapiens) (UniProt P37231); assay: ATG_PPARg_TRANS: Attagene TRANS-FACTORIAL HepG2 Assay for human Peroxisome Proliferator-activated Receptor-gamma (PPARg) (AID 2283007)
Chain of Peroxisome proliferator-activated receptor gamma (Homo sapiens) (P37231 whole entry, looked up, the tested form may be a part): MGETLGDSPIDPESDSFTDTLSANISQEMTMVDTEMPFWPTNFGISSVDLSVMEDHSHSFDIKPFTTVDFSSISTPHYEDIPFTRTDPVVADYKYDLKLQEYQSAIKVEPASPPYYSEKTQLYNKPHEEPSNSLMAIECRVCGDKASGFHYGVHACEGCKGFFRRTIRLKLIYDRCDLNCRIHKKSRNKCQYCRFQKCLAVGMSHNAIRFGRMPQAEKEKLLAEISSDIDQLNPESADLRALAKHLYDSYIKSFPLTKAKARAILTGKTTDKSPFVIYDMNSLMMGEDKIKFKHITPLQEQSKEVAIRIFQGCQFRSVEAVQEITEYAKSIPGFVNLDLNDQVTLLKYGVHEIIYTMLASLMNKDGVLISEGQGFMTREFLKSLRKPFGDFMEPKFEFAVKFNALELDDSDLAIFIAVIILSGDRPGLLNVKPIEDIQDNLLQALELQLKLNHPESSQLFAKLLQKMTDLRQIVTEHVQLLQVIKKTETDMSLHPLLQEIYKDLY
In short: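 Read-out: reporter mRNA induction, detected by fluorescence after RT-PCR and capillary electrophoresis. Transiently transfected human HepG2 liver cells carrying a chimeric NR-Gal4 construct were dosed for 24 h; activity was fitted upward relative to DMSO.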

[11] = target: Nuclear receptor subfamily 1 group I member 2 (Homo sapiens) (UniProt O75469); assay: ATG_PXR_TRANS: Attagene TRANS-FACTORIAL HepG2 Assay for human Pregnane X Receptor (PXR) (AID 2283008)
Chain of Nuclear receptor subfamily 1 group I member 2 (Homo sapiens) (O75469 whole entry, looked up, the tested form may be a part): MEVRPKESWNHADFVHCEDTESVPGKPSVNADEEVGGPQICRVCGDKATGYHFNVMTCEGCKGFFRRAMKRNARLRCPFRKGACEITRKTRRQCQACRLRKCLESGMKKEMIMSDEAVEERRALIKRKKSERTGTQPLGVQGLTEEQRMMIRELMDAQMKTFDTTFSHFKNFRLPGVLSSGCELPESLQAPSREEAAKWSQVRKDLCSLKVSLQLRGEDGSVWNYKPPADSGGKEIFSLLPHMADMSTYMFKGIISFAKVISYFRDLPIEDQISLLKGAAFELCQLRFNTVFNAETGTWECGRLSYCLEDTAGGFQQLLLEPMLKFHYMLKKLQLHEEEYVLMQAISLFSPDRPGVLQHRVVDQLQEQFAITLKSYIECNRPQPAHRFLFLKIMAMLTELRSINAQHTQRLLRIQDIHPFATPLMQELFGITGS
In short: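 HepG2 transfected (FuGene 6) with GAL4-UAS reporter units + PXR-Gal4 chimera; dosed 24 h. Total RNA → oligo(dT) RT → PCR → 6-FAM primer extension → HpaI cut → CE. Gain-of-signal vs DMSO.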

[12] = target: human RAR-related Orphan Receptor beta (RORb), RORB (gene 6096) (UniProt Q92753); assay: ATG_RORb_TRANS: Attagene TRANS-FACTORIAL HepG2 Assay for human RAR-related Orphan Receptor beta (RORb) (AID 2283010)
Chain of human RAR-related Orphan Receptor beta (RORb), RORB (gene 6096) (Q92753 whole entry, looked up, the tested form may be a part): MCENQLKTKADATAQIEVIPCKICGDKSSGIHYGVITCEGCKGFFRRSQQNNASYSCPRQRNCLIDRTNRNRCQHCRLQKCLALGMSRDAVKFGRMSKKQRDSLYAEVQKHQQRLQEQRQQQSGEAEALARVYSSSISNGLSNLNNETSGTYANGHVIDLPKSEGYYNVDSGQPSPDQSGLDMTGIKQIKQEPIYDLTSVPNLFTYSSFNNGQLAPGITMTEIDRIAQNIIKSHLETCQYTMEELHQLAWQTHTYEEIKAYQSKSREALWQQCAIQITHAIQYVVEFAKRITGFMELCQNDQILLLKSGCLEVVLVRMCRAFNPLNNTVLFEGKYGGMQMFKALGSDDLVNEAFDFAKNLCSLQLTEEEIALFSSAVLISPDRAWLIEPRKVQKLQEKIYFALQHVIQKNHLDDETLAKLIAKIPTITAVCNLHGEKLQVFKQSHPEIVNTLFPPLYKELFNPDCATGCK
In short: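 HepG2, transient MRTU transfection (GAL4-UAS reporters, exogenous NR-Gal4 chimeras); 24 h compound exposure; total RNA → RT-PCR → 6-FAM primer extension → HpaI digest → CE fluorescence. Positive direction vs DMSO baseline.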

[13] = target: human RAR-related Orphan Receptor gamma (RORg), RORC (gene 6097) (UniProt P51449); assay: ATG_RORg_TRANS: Attagene TRANS-FACTORIAL HepG2 Assay for human RAR-related Orphan Receptor gamma (RORg) (AID 2283011)
Chain of human RAR-related Orphan Receptor gamma (RORg), RORC (gene 6097) (P51449 whole entry, looked up, the tested form may be a part): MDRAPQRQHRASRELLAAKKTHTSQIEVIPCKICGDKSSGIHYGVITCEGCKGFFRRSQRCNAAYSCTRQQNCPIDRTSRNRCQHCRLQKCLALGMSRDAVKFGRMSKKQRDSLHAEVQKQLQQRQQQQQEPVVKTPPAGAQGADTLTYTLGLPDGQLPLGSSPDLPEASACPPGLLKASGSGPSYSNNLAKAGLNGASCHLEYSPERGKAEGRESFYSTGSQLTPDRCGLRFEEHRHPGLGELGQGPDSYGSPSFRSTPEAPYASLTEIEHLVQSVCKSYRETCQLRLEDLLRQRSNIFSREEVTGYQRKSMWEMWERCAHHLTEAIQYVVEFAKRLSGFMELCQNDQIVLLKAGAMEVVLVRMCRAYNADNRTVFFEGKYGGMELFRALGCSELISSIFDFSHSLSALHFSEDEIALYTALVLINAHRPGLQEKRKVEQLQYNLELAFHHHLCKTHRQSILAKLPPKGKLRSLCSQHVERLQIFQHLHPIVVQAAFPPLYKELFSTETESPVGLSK
In short: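 Reporter transcripts from a transfected RORg-GAL4 chimera in HepG2 cells were quantified 24 h after dosing by RT-PCR, 6-FAM labelling, HpaI digestion and capillary electrophoresis; increases over DMSO baseline were fitted.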

[14] = target: Retinoic acid receptor RXR-alpha (Homo sapiens) (UniProt P19793); assay: ATG_RXRa_TRANS: Attagene TRANS-FACTORIAL HepG2 Assay for human Retinoid X Receptor alpha (RXRa) (AID 2283012)
Chain of Retinoic acid receptor RXR-alpha (Homo sapiens) (P19793 whole entry, looked up, the tested form may be a part): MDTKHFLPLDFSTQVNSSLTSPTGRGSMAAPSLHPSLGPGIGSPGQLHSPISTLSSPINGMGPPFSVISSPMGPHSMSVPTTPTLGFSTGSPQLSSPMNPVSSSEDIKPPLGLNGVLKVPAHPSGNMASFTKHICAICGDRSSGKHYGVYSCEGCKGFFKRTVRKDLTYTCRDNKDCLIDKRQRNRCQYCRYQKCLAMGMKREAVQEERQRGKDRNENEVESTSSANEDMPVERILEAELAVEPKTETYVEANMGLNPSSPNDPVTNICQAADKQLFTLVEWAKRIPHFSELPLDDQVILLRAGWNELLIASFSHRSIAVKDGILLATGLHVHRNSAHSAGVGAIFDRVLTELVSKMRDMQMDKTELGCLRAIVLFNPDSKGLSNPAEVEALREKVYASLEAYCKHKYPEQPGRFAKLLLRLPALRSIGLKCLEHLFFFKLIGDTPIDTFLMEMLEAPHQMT
In short: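 Read-out: fluorescent reporter-transcript fragments quantified by capillary electrophoresis after RT-PCR. Transiently transfected HepG2 cells carrying GAL4-UAS reporters and NR-GAL4 chimeras were exposed to chemical for 24 h; activity scored as increase over DMSO.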

[15] = target: human Retinoic Acid Receptor beta (RARb), RARB (gene 5915) (UniProt P10826); assay: ATG_RARb_TRANS: Attagene TRANS-FACTORIAL HepG2 Assay for human Retinoic Acid Receptor beta (AID 2283004)
Chain of human Retinoic Acid Receptor beta (RARb), RARB (gene 5915) (P10826 whole entry, looked up, the tested form may be a part): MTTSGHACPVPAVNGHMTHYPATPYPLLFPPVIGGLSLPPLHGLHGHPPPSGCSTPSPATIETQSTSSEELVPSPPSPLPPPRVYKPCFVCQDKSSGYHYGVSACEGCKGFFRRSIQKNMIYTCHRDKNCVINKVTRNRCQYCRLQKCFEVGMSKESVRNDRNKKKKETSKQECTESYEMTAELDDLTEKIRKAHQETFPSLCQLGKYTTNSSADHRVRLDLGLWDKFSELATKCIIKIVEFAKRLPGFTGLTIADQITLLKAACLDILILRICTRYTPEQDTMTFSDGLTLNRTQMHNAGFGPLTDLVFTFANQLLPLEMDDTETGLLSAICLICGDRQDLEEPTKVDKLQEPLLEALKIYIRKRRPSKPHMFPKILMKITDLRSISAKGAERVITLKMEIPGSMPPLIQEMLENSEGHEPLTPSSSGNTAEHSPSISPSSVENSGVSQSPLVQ
In short: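 Induction of reporter mRNA from a chimeric RARb-Gal4 construct was measured by RT-PCR, FAM labelling, HpaI digestion and capillary electrophoresis. Measurements followed 24 h compound treatment of transiently transfected human HepG2 liver cells, with DMSO as baseline.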

[16] = BSK_4H_Eotaxin3: BioMAP Diversity Plus: 4H Assay for Eotaxin 3 Biomarker Activity (AID 2283000; active = hit-call score of the fitted dose curve at least 0.9, where 1 is the maximum; inactive = score below 0.9); conditions: primary human endothelial cells (HUVEC); actives raise or lower the signal
In short: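 Human umbilical vein endothelial cells (BSK_4H system) dosed with test chemical; Eotaxin-3 (CCL26) measured by ELISA 24 h after dosing. Bidirectional curve fitting relative to DMSO negative control as baseline.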

[17] = target: Retinoic acid receptor alpha (Homo sapiens) (UniProt P10276); assay: ATG_RARa_TRANS: Attagene TRANS-FACTORIAL HepG2 Assay for human Retinoic Acid Receptor alpha (RARa) (AID 2283005)
In short: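 Reporter transcripts, measured by RT-PCR with fluorescent labeling and capillary electrophoresis after 24 h dosing, reflect activity of an exogenous human RARa–GAL4 fusion in transiently transfected HepG2. Fitted for increase relative to DMSO.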

Clc1cccc(Cl)c1Cl
outcome [1]: inactive | outcome [2]: inactive | outcome [3]: inactive | outcome [4]: inactive | outcome [5]: inactive | outcome [6]: inactive | outcome [7]: inactive | outcome [8]: inactive | outcome [9]: inactive

O=C/C(Cl)=C(/Cl)C(=O)O
AC50 [1]: 26.1 µM (active) | AC50 [2]: 144 µM (active) | outcome [4]: inactive | outcome [5]: inactive | AC50 [10]: 46.7 µM (active) | outcome [11]: inactive | outcome [12]: inactive | outcome [13]: inactive | outcome [14]: inactive | outcome [9]: inactive

C1CN2CCN1CC2
outcome [1]: inactive | outcome [2]: inactive | outcome [15]: inactive | outcome [10]: inactive | outcome [11]: inactive | outcome [12]: inactive | outcome [13]: inactive | outcome [14]: inactive

NNCCO
outcome [1]: inactive | outcome [2]: inactive | outcome [11]: inactive | outcome [13]: inactive | outcome [14]: inactive

CC(C)N(C(=O)CCl)c1ccccc1
AC50 [1]: 2.75 µM (active) | AC50 [2]: 52.8 µM (active) | outcome [3]: inactive | AC50 [16]: 20 µM (active) | AC50 [6]: 25.8 µM (active) | AC50 [7]: 20 µM (active) | AC50 [10]: 3.21 µM (active)

CCCCN(CCCC)C(=S)S
AC50 [1]: 23.5 µM (active) | outcome [2]: inactive | outcome [4]: inactive | AC50 [10]: 5.99 µM (active) | AC50 [11]: 5.69 µM (active) | outcome [13]: inactive | outcome [14]: inactive | outcome [9]: inactive

CCCCCCCCCCCCOS(=O)(=O)O
outcome [1]: inactive | outcome [2]: inactive | AC50 [4]: 3.86 µM (active) and 12.1 µM (active) | outcome [11]: inactive | outcome [12]: inactive | outcome [14]: inactive | AC50 [9]: 33.4 µM (active)

CCCSP(=S)(OCC)Oc1ccc(Cl)cc1Cl (configuration not stated)
AC50 [1]: 13.3 µM (active) | outcome [2]: inactive | outcome [4]: inactive | outcome [5]: inactive | AC50 [10]: 24.3 µM (active) | AC50 [11]: 2.51 µM (active) | outcome [12]: inactive | outcome [13]: inactive | outcome [14]: inactive | AC50 [9]: 27 µM (active)

Fc1cccc(Cl)c1CCl
AC50 [1]: 26.3 µM (active) | outcome [2]: inactive | outcome [5]: inactive | AC50 [10]: 4.39 µM (active) | outcome [11]: inactive | outcome [12]: inactive | outcome [13]: inactive | outcome [14]: inactive | outcome [9]: inactive

O=c1nc(O)n(Cl)c(=O)n1Cl
outcome [1]: inactive | outcome [2]: inactive | outcome [4]: inactive | outcome [10]: inactive | outcome [11]: inactive | outcome [12]: inactive | outcome [13]: inactive | outcome [14]: inactive | outcome [9]: inactive

Oc1cc(Cl)c(Cl)cc1Cl
outcome [1]: inactive | AC50 [2]: 66.2 µM (active) | AC50 [3]: 20 µM (active) | outcome [4]: inactive | outcome [11]: inactive | outcome [14]: inactive | AC50 [9]: 151 µM (active)

C[C@@H]1O[C@@H](O[C@H]2C[C@@H](O)[C@]3(CO)[C@H]4[C@H](O)C[C@]5(C)[C@@H](C6=CC(=O)OC6)CC[C@]5(O)[C@@H]4CC[C@]3(O)C2)[C@H](O)[C@H](O)[C@H]1O
AC50 [1]: 19.5 µM (active) | AC50 [2]: 0.62 µM (active) | AC50 [4]: 71.4 nM (active) | outcome [5]: inactive | outcome [15]: inactive | outcome [17]: inactive | AC50 [10]: 0.131 µM (active) | outcome [8]: inactive | outcome [12]: inactive | outcome [13]: inactive | outcome [14]: inactive

Cc1cc(C)cc(C)c1
outcome [1]: inactive | outcome [2]: inactive | outcome [3]: inactive | outcome [4]: inactive | outcome [6]: inactive | outcome [15]: inactive | outcome [7]: inactive | outcome [8]: inactive | outcome [12]: inactive | outcome [14]: inactive

CNC(=O)N(C)c1nc2ccccc2s1
AC50 [1]: 14.5 µM (active) | outcome [2]: inactive | outcome [4]: inactive | outcome [5]: inactive | outcome [10]: inactive | AC50 [11]: 52.8 µM (active) | outcome [12]: inactive | outcome [13]: inactive | outcome [9]: inactive

Nc1ncn[nH]1
outcome [1]: inactive | outcome [2]: inactive | outcome [5]: inactive

O=C(NC(=O)c1c(F)cccc1F)Nc1ccc(Cl)cc1
outcome [1]: inactive | outcome [2]: inactive | outcome [11]: inactive | outcome [9]: inactive

COc1nn(C(=O)NS(=O)(=O)c2ccccc2OC(F)(F)F)c(=O)n1C
outcome [1]: inactive | outcome [2]: inactive | outcome [5]: inactive | outcome [15]: inactive | outcome [10]: inactive | outcome [11]: inactive | outcome [14]: inactive

CC1(C)COP(Oc2ccccc2)OC1
outcome [1]: inactive | outcome [2]: inactive | outcome [4]: inactive | outcome [5]: inactive | outcome [8]: inactive | outcome [13]: inactive | outcome [14]: inactive | outcome [9]: inactive

OC[C@@H](O)[C@H]1O[C@@H]2O[C@H](C(Cl)(Cl)Cl)O[C@@H]2[C@H]1O
outcome [1]: inactive | outcome [2]: inactive | outcome [4]: inactive | outcome [15]: inactive | outcome [17]: inactive | outcome [11]: inactive | outcome [8]: inactive | outcome [12]: inactive | outcome [9]: inactive

From PubChem BioAssay (EPA / NIEHS)
